Tb PYK inh: blocks Trypanosoma brucei pyruvate kinase; Q57TT1; TbPYK enzyme, Kinase-Glo Plus ATP luminescence, 45 min; Potency, µM (top dose mostly 76.8 µM), actives largely listed as inhibitors; hit rate 0.12% among 410,000; AID 624173; further: nearly all actives have a fitted effect of over 50% in size
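TbPYK + substrate in 50 mM TEA pH 7.2, 100 mM KCl, 10 mM MgCl2, 0.05% BSA, 0.01% Tween-20; cpd pinned; ADP 130 uM final; 45 min RT; Kinase-Glo Plus 10 min; luminescence endpoint.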
HCMV inh: human cytomegalovirus inhibition; AID 1259415; hit rate 4.5% among 410,000; HFF cells, HCMV-luciferase reporter, 72 h; stronger effect = lower value; activity change, negative = inhibition, % at 57.5 µM; in the data active means activity change below about -60%; inconclusive means no clear call, values can overlap the other calls; inactive means above about -39%
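Cell-based, HFFs, 1000 cells/well, 16 h 37C; cpds in DMSO + HCMV-luc, MOI 1 PFU/cell; 72 h 37C; OneGlo luminescence after 5 min RT; norm. to buffer vs Salinomycin 10uM.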
Vaccinia mCherry: vaccinia inhibition (mCherry reporter) | Vaccinia virus mCherry reporter infection, fluorescence | Potency, µM (doses to about 36.5 µM), actives largely listed as inhibitors | hit rate 0.63% among 310,000 | AID 720579; calls by dose curve; tested in A549 cells; further: nearly all actives have a fitted effect of over 35% in size
LmPK inh: blocks Leishmania mexicana pyruvate kinase activity. Q27686. purified LmPK, Kinase-Glo ATP luminescence, 1 h. Potency, µM (titrated, usually from 57.5 µM), most hits filed as inhibitors. hit rate 0.37% among 290,000
Target sequence (Q27686 whole entry, looked up): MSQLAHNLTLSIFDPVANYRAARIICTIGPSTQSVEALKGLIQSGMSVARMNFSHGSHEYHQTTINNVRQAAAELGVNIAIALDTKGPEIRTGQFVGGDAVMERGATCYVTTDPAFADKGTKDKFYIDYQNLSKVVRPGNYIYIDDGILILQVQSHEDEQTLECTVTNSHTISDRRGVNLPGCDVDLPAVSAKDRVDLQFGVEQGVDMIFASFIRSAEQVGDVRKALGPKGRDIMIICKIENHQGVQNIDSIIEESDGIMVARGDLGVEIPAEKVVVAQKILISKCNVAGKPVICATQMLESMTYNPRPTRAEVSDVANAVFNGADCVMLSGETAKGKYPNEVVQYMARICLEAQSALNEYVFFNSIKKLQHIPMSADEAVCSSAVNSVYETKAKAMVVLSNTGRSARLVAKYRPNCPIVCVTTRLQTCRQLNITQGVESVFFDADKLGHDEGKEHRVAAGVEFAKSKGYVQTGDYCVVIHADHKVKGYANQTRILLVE
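Pyruvate kinase activity monitored as ATP production (luciferase luminescence). Conditions: 0.1 nM enzyme, 0.5 mM PEP, 0.1 mM ADP, 1 h, RT; normalized against uninhibited and no-enzyme wells.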
Vaccinia Venus: inhibitors of vaccinia virus (Venus reporter); hit rate 0.46% among 330,000; Vaccinia virus Venus reporter expression, fluorescence; Potency, µM (top dose mostly 36.5 µM), hits mostly inhibitors; calls by dose curve; tested in A549 cells; further: nearly all actives have a fitted effect of over 30% in size
Hits are given with their value; - = inactive; ? = inconclusive; . = no result given; [ ] = another dose, or the depositor's remark. Shown are actives, neighbours in structure and some others; about 5% of the full set was active somewhere. Unless noted, the call rests on the fitted dose curve; in most records, active means well fitted curve in the direction sought with a large enough effect; inconclusive means small, poorly fitted or top-dose-only effect, or another doubt; inactive means no such curve, though single readings can be large; an effect the other way counts as inactive or inconclusive.

SMILES	Tb PYK inh	HCMV inh	Vaccinia mCherry	LmPK inh	Vaccinia Venus
CCc1c(C)c2ccc(O)c(CN3CCN(c4ccccc4)CC3)c2oc1=O	-	-60.6	-	.	-
Cc1cccc2cc(CN(Cc3ccc(F)cc3)Cc3nnnn3C3CCCC3)c(=O)[nH]c12	-	-	-	-	-
CC1CCCc2sc3ncn(N)c(=N)c3c21 (stereo not given)	-	-63	-	-	-
Cn1c(=O)c2c(nc(Sc3nc4ccccc4n3CC(=O)N3CCCCC3)n2C)n(C)c1=O	-	-63	.	-	-
C=C(C)CNC(=S)N/N=C1\CCCCc2ccccc21	-	-61	-	-	-
Cc1ccc(NC(=O)CSc2nc3ccccc3n2CC(=O)N(C)C2CCCCC2)cc1C	-	-	-	.	-
CCN(CC)S(=O)(=O)c1cc(C(=O)Nc2ccncc2)ccc1Cl	-	-87	?	-	-
COc1ccc2c(C)nc(Nc3nc(C)c(C)c(=O)[nH]3)nc2c1	-	-102	.	-	.
CN(C)CCCNC(=O)C(=O)NCC1OCCN1S(=O)(=O)c1cccs1 (stereo not given)	-	-	-	-	-
NS(=O)(=O)c1ccc(CCNCC(=O)NC2CC2)cc1	-	-	-	-	-
NC(=S)N/N=C\c1ccc(-c2cccc(Cl)c2Cl)o1	-	-	.	-	6.3µM
COCC(=O)Nc1cc(=O)n(C)c(=O)n1C	-	-	-	-	-
COc1ccc(CCNCc2ccc(OCc3ccccc3)cc2)cc1	-	-89	-	-	-
S=C(Nc1ccc2nsnc2c1)N1CCCCCC1	-	-	-	-	-
CC1CN(C(=O)c2ccccc2OCc2ccc(Cl)cc2Cl)CC(C)O1 (stereo not given)	-	?	.	.	.
CC(Oc1ccc(Cl)cc1Cl)c1nc(-c2ccc(NC(=O)c3ccncc3)cc2)no1 (stereo not given)	-	-100.7	.	-	.
CSCCC(NC(=O)c1ccccc1)C(=O)NCCc1ccccc1 (stereo not given)	-	-	-	-	-
O=C(c1cc(-c2ccccc2)nn1-c1ccccc1)N1CCN(S(=O)(=O)c2cccc(F)c2)CC1	-	-	-	.	-
COC(=O)CC1(c2cccc3ccccc23)C(=O)c2ccccc2C1=O	-	-	.	-	2.82µM
COC(=O)Cc1[nH]c(=O)[nH]c1C(=O)OC	-	-	-	-	-
Cc1ccc(C)c(N2CCN(C(=O)C3CCN(c4nc(-c5ccc(C(C)C)cc5)no4)CC3)CC2)c1	-	-63.2	-[7.34 µM]	.	-[7.34 µM]
COC(=O)c1ccc(CSc2c(C(C)C)cnc3c2c(=O)n(C)c(=O)n3C)cc1	?	-	-	.	-
CC1(c2ccc(Cl)cc2)CC(C)(C)N(C(=O)c2ccccc2)c2ccccc21 (stereo not given)	-	-82.7	-	.	-
COc1ccc(C(=O)N2CCN(C3CCCCC3)CC2)cc1OC	-	-	.	-	.
COc1ccc(C)cc1N/C(N)=N/c1nc(C)cc(C)n1	-	?	?	-	-
SMILES	Tb PYK inh	HCMV inh	Vaccinia mCherry	LmPK inh	Vaccinia Venus
OCC(O)C(O)C(O)C(O)CO (stereo not given)	-	.	.	.	.
CNc1ccc(Br)cc(C(=O)/C=C/c2ccc(OC)cc2OC)c1=O	-	-66	-	-	-
COc1ccc(-c2ccc(=O)n(CC(=O)Nc3ccc4c(c3)OCCO4)n2)cc1	?	-	-	-	-
CC1CCCN(C(=O)CSc2nnc(-c3c[nH]c4ccccc34)o2)C1 (stereo not given)	-	-	-	-	-
CN(C)CCCn1c(=O)n(C2CCCCC2)c(=O)c2c3c(sc21)CCCCC3	-	-	-	.	-
S=C(NCc1ccc(Cl)cc1Cl)Nc1ccccc1	-	-	-	-	-
O=C(Nc1ccc(S(=O)(=O)N2CCCC2)cc1)c1ccc(OCC2CCCO2)cc1 (stereo not given)	-	-88	-	-	-
O=C(O)c1ccc(N2C(=O)CCCC2=O)cc1	-	-	-	-	-
COc1ccc(S(=O)(=O)N2CCC(c3nnc(-c4ccccc4C)o3)CC2)c(OC)c1	?	-	-	.	-
COc1ccccc1NC(=O)CN1CCN(CC(=O)Nc2ccc(F)cc2)CC1	-	-	.	-	?
COc1ccccc1Nc1cc(C)nc2nc(-c3ccccc3)nn12	-	-86	-	.	-
CC(=O)C1=C(O)C(=O)N(Cc2ccccc2)C1c1ccc(F)cc1 (stereo not given)	-	-76.6	.	-	.
O=C(NCc1ccco1)c1ccc(Cn2cc([N+](=O)[O-])cn2)o1	-	-	.	-	.
COc1ccccc1OCC(O)Cn1c(=N)n(CCN2CCCCC2)c2ccccc21 (stereo not given)	-	?	.	-	.
CC(C)(C)c1ccccc1OCC(O)CN1CCN(c2ccccn2)CC1 (stereo not given)	-	-	.	-	.
CCOc1cc(Cl)c(S(=O)(=O)n2cc(C)nc2CC)cc1Cl	-	?	-[7.34 µM]	.	-[7.34 µM]
Cc1ccccc1NC(=O)c1onc2c1CCCC2	-	-	-[1.46 µM]	12.6µM	-
CCc1cc(-c2nnn(CCC3COCCO3)c2CC)ccc1-c1cn(CCc2c[nH]c3ccccc23)nn1 (stereo not given)	-	-80	-	.	?
COc1ccc2nc3sc(C(=O)NCCCN4CCc5ccccc5C4)cc3cc2c1	-	-	?	-	-
O=C(c1ccc([N+](=O)[O-])o1)N1CCc2ccccc21	-	-	?	-	?
O=C(c1ccco1)N1CCN(C2CN(Cc3ccc([N+](=O)[O-])cc3)S(=O)(=O)C2)CC1 (stereo not given)	-	-	-	.	-
Cc1ccccc1C(=O)Nc1cccc(NC(=O)Cn2cnc3c(=O)n(C)c(=O)n(C)c32)c1	-	-64	.	-	.
Cc1ccc(Cl)cc1NC(=O)c1sc2nc(-c3ccccc3)cn2c1C	-	-63.2	-	.	-
COC(=O)c1c(NC(=O)c2ccc(OC(C)C)cc2)sc2c1CC(C)(C)NC2(C)C	-	-	?	-	18µM
CNCCc1ccc(O)c(O)c1	-	-	-	.	-
SMILES	Tb PYK inh	HCMV inh	Vaccinia mCherry	LmPK inh	Vaccinia Venus
CC(C)C(N)c1csc(Nc2ccc(C(=O)N(C)Cc3ccccc3)cn2)n1 (stereo not given)	-	-	-	.	-
COc1ccc(/C=C2\SC(=S)N(CCC(=O)N(CCO)Cc3ccccc3)C2=O)cc1OC	-	-99	.	-	.
O=C(COc1ccc(Br)cc1)Nc1ccc(NC(=O)c2ccccc2)cc1	-	-68.5	-	-	-
CCN1CCN(c2cc(C)c3cc(NC(=O)/C=C/c4ccc(OCCC(C)C)cc4)ccc3n2)CC1	-	-78.6	-[7.34 µM]	.	-[7.34 µM]
CN1CCN(c2ccc(NC(=O)N3CCc4ccccc43)cc2)CC1	-	-78.0	-	-	-
O=C(Nc1ccc(Cl)c(S(=O)(=O)N2CCOCC2)c1)c1ccc(OCC2CCCO2)cc1 (stereo not given)	-	.	-	-	-
CCCCOc1ccc(CCN)cc1Cl	-	-60.2	-	-	-
CCCc1oc2ccc(NS(=O)(=O)c3ccc(OC)cc3)cc2c1C(=O)OCC	-	-83	?	.	?
O=C(CSc1ncn[nH]1)NC1CCCc2ccccc21 (stereo not given)	-	-	-	-	-

Bioassay records (PubChem BioAssay)
